From PubChem BioAssay (NCATS)
Several values for one entry are separate records, joined by “and”; a condition that tells them apart may be missing. Equal entries are not always repeated. Inconclusive results are not listed. Activity calls are given as the source filed them. Unless noted, how the calls were made is not given here.

Columns and labels:
[1] = qHTS profiling of the MIPE4 collection as inhibitors of Plasmodium falciparum (HB3) proliferation (AID 743347);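 further: plate controls were DMSO vehicle wells for no effect and artemisinin wells for full effect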; details: P. falciparum HB3 in erythrocytes, SYBR Green DNA, 72 h; at 28.5 µM (top of the series) unless noted
Procedure, shortened: (§1)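 Erythrocytes infected with P. falciparum (0.3% parasitemia, 2.5% hematocrit) incubated with compounds 72 h at 37 C, 5% CO2. Lysis with saponin/Triton buffer containing SYBR Green I, overnight at room temperature in the dark; DNA fluorescence (485/535 nm) normalised to 0.29 uM artemisinin and DMSO.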

[2] = High-throughput drug toxicity screening in the BPDCN cell line Gen2.2 (AID 1224824); details: Gen2.2 BPDCN cells; at 45.8 µM (top of the series) unless noted;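 further: cells exposed to compounds for 48 h before reading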
Procedure, shortened: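 Gen2.2 cells, 500 per well in phenol red-free RPMI with 10% FBS, exposed to compounds 48 h at 37 C, 5% CO2; viability by CellTiter-Glo luminescence. Percent activity scaled to DMSO (100%) and 9.2 uM bortezomib final (0%).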

[3] = High-throughput drug toxicity screening in the BPDCN cell line Cal-1 (AID 1224825); details: Cal-1 BPDCN cell viability, qHTS; at 45.8 µM (top of the series) unless noted
Procedure, shortened: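 500 Cal-1 cells/well, RPMI + glutamine + 10% FBS (phenol red-free); cpd added by pin tool; 48 h, 37C, 5% CO2; CTG 15 min RT, lumi read. Normalised: DMSO 100%, bortezomib 9.2 uM 0%.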

[4] = qHTS Screen of the MIPE 4.0 Collection Against Ewings Sarcoma (RDES) (AID 1259252; active means well fitted inhibition curve with a large enough effect; further: nearly all actives have a fitted effect of over 35% in size; further: potency means the concentration at half of the fitted maximal effect)
Procedure, shortened: (§2)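 Cells plated in serum-containing RPMI (5% FBS) and treated with compound dilutions for 48 h. Readout luminescent viability; normalization relied on vehicle (no inhibition) and media-only columns (full inhibition).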

[5] = qHTS Screen of the MIPE 4.0 Collection Against Ewings Sarcoma (EW8) (AID 1259255; active means well fitted inhibition curve with a large enough effect; further: nearly all actives have a fitted effect of over 35% in size; further: potency means the concentration at half of the fitted maximal effect;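 on viability: 100% = DMSO-treated cells and 0% = medium-only wells without cells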)
Procedure, shortened: as §2

[6] = qHTS Screen of the MIPE 4.0 Collection Against Ewings Sarcoma (TC32) (AID 1259256; active means well fitted inhibition curve with a large enough effect; further: nearly all actives have a fitted effect of over 45% in size; further: potency means the concentration at half of the fitted maximal effect)
Procedure, shortened: as §2

[7] = qHTS profiling of the MIPE4 collection as inhibitors of Plasmodium falciparum (DD2) proliferation (Rep 2) (AID 743346); details: P. falciparum Dd2 in erythrocytes, SYBR Green DNA, 72 h; at 28.5 µM (top of the series) unless noted
Procedure, shortened: as §1

[8] = qHTS assay for measurement of the activity of small molecule inhibitors on Zika virus induced Caspase-3 activity in human astrocytoma cells (AID 1224859; active means well fitted inhibition curve with a large enough effect;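 further: plate controls were ZIKV-infected untreated cells for no effect and uninfected cells for full effect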)
Procedure, shortened: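 Percent inhibition of virus-induced caspase-3/7 signal is calculated against uninfected and ZIKV-infected control cells. Cells are SNB-19, infected at 2 FFU/cell for 6 h after 1 h compound exposure.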

[9] = qHTS Screen of the MIPE 4.0 Collection Against Ewings Sarcoma (TC71) (AID 1259253; active means well fitted inhibition curve with a large enough effect; further: nearly all actives have a fitted effect of over 40% in size; further: potency means the concentration at half of the fitted maximal effect)
Procedure, shortened: as §2

[10] = qHTS assay for measurement of the activity of small molecule inhibitors on Zika virus induced Caspase-3 activity in human iPSC derived neural progenitor cells (hNPCs) (AID 1224857; active means well fitted inhibition curve with a large enough effect; further: nearly all actives have a fitted effect of over 65% in size; further: potency means the concentration at half of the fitted maximal effect)
Procedure, shortened: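 Cells were plated at 350 per well and grown 16 to 20 hours. Compound pretreatment lasted one hour, after which ZIKV (2 FFU/cell) was added for 6 hours. Percent inhibition was normalized between uninfected and infected controls.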

Structure (SMILES)	growth, % of control [1]	cell viability, % of control (lower = more cytotoxic) [2]	viability (% of control) [3]	Potency [4]	Potency [5]	Potency [6]	parasite growth, % of control (lower = inhibition) [7]	Potency [8]	Potency [9]	Potency [10]
CC(C(=O)O)c1ccc(-c2ccccc2)c(F)c1 (stereo not drawn)	96%	84.9%	96.9%	18.7 µM (active)	inactive	11.8 µM (active)				
Cn1cc(C=C2C(=O)Nc3cccnc32)c2ccccc21	2.02%	111%	63.5%			inactive	53%			
O=C(O)c1c(Cl)c(Cl)c(Cl)c(Cl)c1-c1c2cc(I)c(=O)c(I)c-2oc2c(I)c(O)c(I)cc12	88.8%	96.1%	55.1%			18.7 µM (active)	80.2%	inactive		
C=C1C(=O)[C@@]23C(CC[C@@H]1[C@H]2O)[C@@]12CO[C@]3(O)[C@@H](O)[C@@H]1C(C)(C)CC[C@@H]2O (stereo partly drawn)	5.26%	2.66%	2.13%	7.43 µM (active)	4.18 µM (active)	5.26 µM (active)	18.4%		6.62 µM (active)	
CCOC(=O)C1=C(N)Oc2ccc(Br)cc2C1C(C#N)C(=O)OCC (stereo not drawn)	107%	3.23%	9.05%			37.2 µM (active)		inactive		
Cc1c(NC(=O)c2ccc(C(C)(C)C)cc2)cccc1-c1cn(C)c(=O)c(Nc2ccc(C(=O)N3CCOCC3)cc2)n1	5.53%	29.7%	42.2%		20.9 µM (active)	20.9 µM (active)	10.1%			
O=c1cc(-c2ccccc2)oc2cc(O)c(O)c(O)c12	6.52%	151%	91.7%	20.9 µM (active)			28.3%		23.5 µM (active)	
O=c1cc(-c2ccc(O)cc2)oc2cc(O)cc(O)c12	3.14%	8.72%	4.48%	18.7 µM (active)	23.5 µM (active)		6.57%		20.9 µM (active)	
NS(=O)(=O)c1cccc2c1C(=O)c1cccc(O)c1C2=O	2.61%	5.1%	3.92%	18.7 µM (active)	11.8 µM (active)	1.87 µM (active)	4.4%		18.7 µM (active)	
O=C1NC(=O)C(=Cc2ccc3nccnc3c2)S1	88.4% [at 9.64 µM]	31% [at 23.2 µM]	44.1% [at 23.2 µM]	14.4 µM (active)	9.11 µM (active)		114% [at 9.64 µM]		11.5 µM (active)	
O=C(NCc1ccncc1)C12C[C@H]3C[C@@H](C1)CC(c1ccc(Cl)cc1)(C3)C2	42.3%	16.2%	11.3%				26%	inactive		
NC(=O)NN=Cc1ccc([N+](=O)[O-])o1	13.3%	172%	72.8%				14.3%	inactive		
O=C1C[C@@H](c2ccc(O)cc2)Oc2cc(O)cc(O)c21	5.63%	70.3%	103%		13.2 µM (active)	inactive			inactive	
c1ccc2c(Cc3c[nH]c4ccccc34)c[nH]c2c1	23.8%	29.3%	13.2%	2.64 µM (active)	14.8 µM (active)	4.18 µM (active)	22.5%		4.18 µM (active)	
COCCCCC(=NOCCN)c1ccc(C(F)(F)F)cc1	47.6%	56%	88.3%				49%	inactive		
O=C(O)C(O)Cc1ccc(O)c(O)c1 (stereo not drawn)	106%	94.8%	105%			inactive	65.6%	inactive		
COc1ccc(C2CC(c3ccccc3)=NN2c2ccc(S(N)(=O)=O)cc2)cc1 (stereo not drawn)	66%	76.6%	27.3%					inactive		
CC(C)(C)Cn1c(N)nc2ccc(-c3[nH]c(C(C)(C)C)nc3-c3ccc(F)cc3)nc21	4.94%	207%	59.3%			13.2 µM (active)	16%	inactive		
O=C1NC(=O)C(=Cc2ccc(-c3ccc(F)cc3)o2)S1	75.6%	57.7%	95.6%		inactive		91.6%		23.5 µM (active)	
CC(=NNC(=S)N1CCC1)c1ccccn1	6.19%	91.1%	9.75%				10.5%		0.0053 µM (active)	
O=c1c(O)c(-c2ccc(O)cc2)oc2cc(O)cc(O)c12	19.7%	140%	13.1%	16.6 µM (active)	11.8 µM (active)		27.5%		18.7 µM (active)	
Oc1ccc(C2=Cc3ccc(O)cc3OC2)cc1	24.6%	16.5%	3.88%	5.9 µM (active)	6.62 µM (active)	2.64 µM (active)	27.9%		3.72 µM (active)	
COc1ccc(C2Sc3ccccc3N(CCN(C)C)C(=O)C2OC(C)=O)cc1 (stereo not drawn)	60.2% and 101%	150%	90%	18.7 µM (active)	inactive	inactive	33.4% and 89.9%		inactive	
COc1ccc2c(Oc3ccc(NC(=O)c4c(C)n(CC(C)(C)O)n(-c5ccccc5)c4=O)cc3F)ccnc2c1	13.8%		13.4%				48.9%	inactive		inactive
O=C(Nc1ccccc1Br)N[C@@H]1CCN(c2ccc(C(F)(F)F)cn2)C1	71.2%		101%					inactive		inactive

Structure (SMILES)	growth, % of control [1]	cell viability, % of control (lower = more cytotoxic) [2]	viability (% of control) [3]	Potency [4]	Potency [5]	Potency [6]	parasite growth, % of control (lower = inhibition) [7]	Potency [8]	Potency [9]	Potency [10]
CC[C@H]1OC(=O)[C@H](C)C(=O)[C@H](C)[C@@H](O[C@H]2O[C@H](C)C[C@H](N(C)C)[C@@H]2O)[C@](C)(OC)C[C@@H](C)C(=O)[C@H](C)[C@H]2N(CCCCn3cnc(-c4cccnc4)c3)C(=O)O[C@]12C	9.46%		93.6%		20.9 µM (active)	16.6 µM (active)	32.9%	inactive		inactive
CN(C)CCC=C1c2ccccc2COc2ccc(CC(=O)O)cc21	99.1%		98%		inactive		121%	inactive		inactive
COC(=O)C1=CO[C@@H](O)[C@@H]2C(CO)=CC[C@@H]12	91%		16.7%		inactive		98.4%	inactive		
Clc1ccc(COC(Cn2ccnc2)c2ccc(Cl)cc2Cl)cc1 (stereo not drawn)	3.47%	115%	70.1%			18.7 µM (active)	9.72%			
CCOC1OC(=O)C[C@H]1NC(=O)[C@@H]1CCCN1C(=O)[C@@H](NC(=O)c1ccc(N)c(Cl)c1)C(C)(C)C (stereo partly drawn)			16.7%	inactive	inactive	inactive		inactive	inactive	
COc1cccc(-c2cc(=O)c3ccccc3o2)c1N	60%		9.08%	inactive	inactive		87.6%			18.7 µM (active)
C[C@H](NC(=O)C(=O)Nc1ccccc1C(C)(C)C)C(=O)N[C@@H](CC(=O)O)C(=O)COc1c(F)c(F)cc(F)c1F	405%		8.98%	inactive	inactive	inactive	49.8%		inactive	2.35 µM (active)
CC=CCC(C)C(O)C1C(=O)NC(CC)C(=O)N(C)CC(=O)N(C)C(CC(C)C)C(=O)NC(C(C)C)C(=O)N(C)C(CC(C)C)C(=O)NC(C)C(=O)NC(C)C(=O)N(C)C(CC(C)C)C(=O)N(C)C(CC(C)C)C(=O)N(C)C(C(C)C)C(=O)N1C (stereo not drawn)	4.04%	8.39%				inactive				
Cc1c(O)cccc1C(=O)N[C@@H](CSc1ccccc1)[C@H](O)CN1C[C@H]2CCCC[C@@H]2C[C@@H]1C(=O)NC(C)(C)C	15.7%		4.13%		23.5 µM (active)		37.7%	inactive		
NC1CCC(Nc2nc(Nc3ccc(C(=O)N4CCCCC4)cc3)c3ncn(-c4cccc(F)c4)c3n2)CC1 (stereo not drawn)	71.8%		101%	inactive	inactive	inactive	47.7%			16.6 µM (active)
NS(=O)(=O)c1ccc(NC2=CC(=O)c3ccccc3C2=O)cc1	3.54%		88.5%		1.87 µM (active)		8.91%	inactive		inactive
CCOC(CN1C(=O)[C@](CC(=O)Nc2ccc(C)cc2)(NC(=O)Nc2ccc(C)cc2)c2ccccc21)OCC	15.7%		46.4%			inactive	26.1%			inactive
Nc1ncnc2c1nc(Cl)n2[C@@H]1O[C@H](CO)[C@@H](O)[C@@H]1O	125%		9.15%			20.9 µM (active)	43.2%	inactive	26.4 µM (active)	inactive
O=c1[nH]cnc2c1ncn2[C@H]1CC[C@@H](CO)O1	659%		121%				101%	inactive		inactive
CC(C)(C)C(=O)Oc1ccc2c(c1)nc(NC(=O)c1cccc([N+](=O)[O-])c1)n2CCCO	10.6%		102%			inactive	22.2%	inactive	inactive	inactive
CN(C)C1CCN(C(=O)c2ccc(NC(=O)Nc3nc(N4CCOCC4)nc(N4CCOCC4)n3)cc2)CC1	4.82%		12.5%					inactive		inactive
NC(CO)(CO)CCc1ccc(Sc2cccc(OCc3ccccc3)c2)cc1Cl	6.89%		5.26%				15.3%	inactive		inactive
CN[C@@H](C)C(=O)N[C@H]1CN(C(=O)CC(C)C)CC[C@H]2CC[C@@H](C(=O)NC(c3ccccc3)c3ccccc3)N2C1=O	72.2%		9.02%		inactive		27.9%	inactive		inactive
O=C1c2ccccc2-[n+]2ccc3c([nH]c4ccccc43)c21	4.72%		3.57%	1.05 µM (active)	1.18 µM (active)	0.743 µM (active)			0.935 µM (active)	1.05 µM (active)
CO[C@H]1C=CC=C(C)C(=O)NC2=CC(=O)C(NCCN(C)C)=C(C[C@@H](C)C[C@H](OC)[C@@H](O)[C@@H](C)C=C(C)[C@@H]1OC(N)=O)C2=O	6.65%		3.52%	0.235 µM (active)	0.235 µM (active)	0.0469 µM (active)	6.75%	inactive		
CC(=O)O[C@]1(C(C)=O)CC[C@@H]2[C@@H]3C[C@H](C)C4=CC(=O)CC[C@]4(C)[C@H]3CC[C@@]21C	16.6%		95.7%				22%	inactive		inactive
CC(C)C(=O)Oc1ccc(CO)cc1[C@H](CCN(C(C)C)C(C)C)c1ccccc1	45.5%		102%	inactive	inactive		20.1%	inactive	inactive	
CC1CCC(C(=O)N(c2cc(C#CC(C)(C)C)sc2C(=O)O)C2CCC(O)CC2)CC1 (stereo not drawn)	3.91%		92%			inactive	9.42%	inactive		inactive
CC(C)OC(=O)C(C)(C)Oc1ccc(C(=O)c2ccc(Cl)cc2)cc1			119%							
